This note sets out measurements from PubChem BioAssay (Tox21).

SMILES strings stand for the structures. Where “and” joins values, the source holds several entries; their conditions need not be identical. Equal values may be shown once. Results filed as inconclusive are left out. The source holds several records for some structures; these can differ, active in one and inactive in another. Calls of active or inactive are those of the source. Unless noted, calls follow the shape of the dose curve; as a rule, active = well fitted curve in the direction sought with a large enough effect in the repeat runs; inconclusive = weak or mixed curves; inactive = no such curve, though single readings can be large; an effect the other way counts as inactive or inconclusive.

Assay [1] is described as follows: qHTS assay for small molecule agonists of the p53 signaling pathway (AID 651631; calls by dose curve; also: nearly all actives have a fitted effect of over 15% in size; also: potency is read from the fitted curve at half-maximal effect). The essentials: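 Beta-lactamase reporter activity under p53 response elements was quantified in HCT-116 cells by FRET fluorescence, following 16 h incubation with test compounds at 37 °C and 2 h substrate development at room temperature.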
(In general: qHTS replaces the single test concentration by a dilution series.)

Assay [2] is described as follows: qHTS assay for small molecules that induce genotoxicity in human embryonic kidney cells expressing luciferase-tagged ATAD5 (AID 651632). Also: nearly all actives have a fitted effect of over 15% in size. The gist of the method: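 Concentration-response screen for ATAD5 upregulation in HEK293T luciferase reporter cells; 16 hr treatment at 37C, then luminescence after 30 min with Amplite at room temperature.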
A short description of assay [3]: qHTS assay for small molecule agonists of the p53 signaling pathway - cell viability (AID 651633; calls by dose curve; also: nearly all actives have a fitted effect of over 30% in size; also: potency is read from the fitted curve at half-maximal effect). The gist of the method: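 p53RE-bla cells, seeded at 4,000 per well and rested 5 h at 37 C/5% CO2, received compounds in DMSO for 16 h at 37 C. CellTiter-Glo was then added, and luminescence was read after 30 min at room temperature to gauge cytotoxicity.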
A short description of assay [4]: qHTS assay for small molecules that induce genotoxicity in human embryonic kidney cells expressing luciferase-tagged ATAD5 - cell viability (AID 651634; calls by dose curve; also: nearly all actives have a fitted effect of over 25% in size; also: potency is read from the fitted curve at half-maximal effect). The essentials: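 15.5 hr compound or vehicle exposure of HEK293T cells expressing luciferase-tagged ATAD5 at 37C; live-cell protease activity is read by fluorescence after 30 min of CellTiter-Fluor.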
Assay [5] can be described thus: qHTS assay for small molecule disruptors of the mitochondrial membrane potential (AID 720635). Also: potency is read from the fitted curve at half-maximal effect. The gist of the method:
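HepG2 cells (2,000/well) attached overnight at 37C, then took compound for 1 hr at 37C, 5% CO2. Mito-MPS dye was added for 30 min; fluorescence was read at 490/535 nm (monomers) and 540/590 nm (aggregates).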

Assay [6] in a line: qHTS assay to test for compound auto fluorescence at 590 nm (red) in HepG2 cells (AID 720674). The gist of the method: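 Intrinsic compound fluorescence in the red window (Ex/Em 540/590 nm) is measured in attached HepG2 cells exposed for 1 hr, DMSO vehicle as baseline, benchmarked to Rose Bengal sodium.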
Assay [7] can be described thus: qHTS assay to test for compound auto fluorescence at 535 nm (green) in HepG2 cells (AID 720675).
Assay [8] is described as follows: qHTS assay to test for compound auto fluorescence at 460 nm (blue) in HEK293 cells (AID 720678). Also: potency is read from the fitted curve at half-maximal effect. The essentials: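 Measured: blue fluorescence (Ex 405/Em 460 nm) of compound-treated HEK293 cells, incubated overnight at 37C with 5% CO2 and scaled to triamterene equivalents.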
The nature of assay [9]: qHTS assay to test for compound auto fluorescence at 590 nm (red) in HEK293 cells (AID 720679). The essentials:
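Using HEK293 cells at 2,000 per well, the screen added 23 nL of each compound after cell attachment and incubated overnight (37C, 5% CO2). The plate reader then captured red-label fluorescence, Ex/Em 540/590nm.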

The nature of assay [10]: qHTS assay for small molecule disruptors of the mitochondrial membrane potential - cell viability (AID 720634; calls by dose curve;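 also: human HepG2 liver cancer cells; series mostly up to about 83 µM; nearly all actives have a fitted effect of over 20% in size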). The gist of the method: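 In this qHTS format, HepG2 cells plated overnight were pinned with compound, incubated 1 hr, and assayed for ATP luminescence with CellTiter-Glo after m-MPI dye addition.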
% is scaled to controls: 0 for no effect and ±100 for the full control effect; tags tell the direction and shape of the fitted curve or compound fluorescence and quenching.

Consider `CCC(=O)OC/C=C/c1ccccc1`, for which the Potency result in assay [1], in assay [2], in [3], in assay [4], in [5] and in assay [8] was “inactive” each time. In addition, the result in assay [6], in assay [7] and in assay [9] was inactive.
Turning to `CCCCCCCCSCCO`, the Potency result in [1], in [2], in assay [3], in assay [4] and in assay [8] was “inactive” in each case. In [5], the Potency is 24.3 µM (active). Besides, the result in assay [6] and in [7] was inactive.
For `CNC(=O)N(c1ccccc1)c1ccccc1`, the Potency result in [1], in assay [2], in assay [3], in [4], in assay [10] and in [8] was “inactive” in each case. Also, the result in assay [6], in [7] and in assay [9] was inactive.
As to `CCCCC(CC)COC(=O)COc1ccc(Cl)cc1C` (stereo unspecified), the Potency entry in assay [1], in [2], in assay [3], in assay [4], in assay [10] and in assay [8] was “inactive” each time. Further, the call in [7] and in [9] was inactive.
As for `CC(=N\O)/C(C)=N/O`, the Potency entry in assay [1], in [2], in [3], in assay [4], in assay [10] and in [8] was “inactive” each time. The molecule was classed as inactive in assay [6], in assay [7] and in [9].
`O=C(O)Cc1ccc(-c2ccccc2)cc1`: the Potency result in assay [1], in [2], in [3], in assay [4], in assay [10] and in assay [5] was “inactive” in each case. Moreover, the fluorescence, % of fluorescein control in assay [7] was -0.0175% [at 18.6 µM] (inactive). For the same molecule, the fluorescence, % of triamterene in assay [8] was -0.322% [at 18.6 µM] (inactive). For the same molecule, the fluorescence, % of fluorescent control in assay [9] is -0.147% [at 18.6 µM] (inactive).
On to `O=[N+]([O-])c1cccc(S(=O)(=O)NCCNS(=O)(=O)c2cccc([N+](=O)[O-])c2)c1`, for which the Potency result in [1], in [2], in assay [3], in [4] and in assay [8] was “inactive” throughout. Moreover, the Potency in [5] was 11.9 µM (active). For the same molecule, the molecule was called inactive in [6] and in assay [7].
For `CC[C@@H]([C@H](C)O)n1ncn(-c2ccc(N3CCN(c4ccc(OC[C@@H]5CO[C@@](Cn6cncn6)(c6ccc(F)cc6F)C5)cc4)CC3)cc2)c1=O`, the Potency entry in assay [1], in assay [2], in assay [10] and in [8] was “inactive” in each case. Also, the Potency in assay [3] is 29.8 µM (active). For the same molecule, the molecule was called inactive in assay [6], in assay [7] and in assay [9].
Consider `CC1=CC(=O)CC(C)(C)C1(O)/C=C/C(C)=C\C(=O)O` (stereo unspecified), for which the Potency entry in assay [1], in assay [2], in assay [3], in [4], in [5] and in assay [8] was “inactive” in each case. Also, the molecule was classed as inactive in [7] and in [9].
For the molecule `C[N+]1(C)CCC(=C(c2ccccc2)c2ccccc2)CC1`, the Potency entry in assay [1], in assay [2], in assay [3] and in [10] was “inactive” throughout. Moreover, in assay [6], the fluorescence, relative to Rose Bengal is -0.257% [at 18.6 µM] (inactive). The fluorescence, % of fluorescein control in assay [7] was -0.0806% [at 18.6 µM] (inactive). Besides, the fluorescence, % of triamterene in assay [8] was 0.577% [at 18.6 µM] (inactive). The fluorescence, % of fluorescent control in assay [9] is -0.153% [at 18.6 µM] (inactive).
Take `Cc1cc(O)c(C(C)C)cc1Cl`: the Potency entry in [1], in [2], in assay [4], in [10] and in assay [8] was “inactive” each time. In assay [5], the Potency result was “inactive and 4.33 µM (active)”. Also, in assay [7], the molecule was classed as inactive.
Consider `CCC(C)(O)CCC=C(C)C` (stereo unspecified), for which the Potency entry in [1], in assay [2], in [4], in [10], in assay [5] and in [8] was “inactive” each time. Moreover, the call in assay [6], in [7] and in [9] was inactive.
In the case of `CCCCC(=O)O[C@]1(C(=O)CO)CC[C@H]2[C@@H]3CCC4=CC(=O)CC[C@]4(C)[C@H]3[C@@H](O)C[C@@]21C`, the Potency result in assay [1], in assay [2], in assay [4], in [10], in assay [5] and in assay [8] was “inactive” in each case. The molecule was classed as inactive in [6], in assay [7] and in [9].
As to `CCC(C)(C)C1CCC(O)CC1` (stereo unspecified), the Potency result in [1], in assay [2], in [3], in assay [4] and in assay [8] was “inactive” throughout. For the same molecule, the result in [6] and in assay [7] was inactive.
On to `CCC(C)=O`, for which the Potency result in [1], in [2], in [3], in assay [4] and in assay [8] was “inactive” throughout. Further, the call in [6], in assay [7] and in assay [9] was inactive.
`CCOC(=O)C(C)Oc1ccc(Oc2nc3ccc(Cl)cc3o2)cc1` (stereo unspecified): the Potency entry in [1], in assay [2], in assay [3], in assay [4], in assay [5] and in assay [8] was “inactive” each time. Moreover, the call in assay [6], in assay [7] and in assay [9] was inactive.
As to `COc1cc2[nH]c(=O)[nH]c(=O)c2cc1OC`, the Potency result in assay [1], in [2], in assay [4], in assay [10] and in assay [5] was “inactive” throughout. In assay [7], the fluorescence, % of fluorescein control was -0.0154% [at 18.6 µM] (inactive). Further, the fluorescence, % of triamterene in assay [8] was -0.031% [at 18.6 µM] (inactive). Besides, the fluorescence, % of fluorescent control in assay [9] is -0.538% [at 18.6 µM] (inactive).
As to `CC(C)(CCl)c1ccccc1`, the Potency entry in [1], in [2], in [3], in assay [4] and in assay [8] was “inactive” throughout. The molecule was called inactive in assay [6], in assay [7] and in assay [9].
In the case of `CCc1c2c(nc3ccc(OC(=O)N4CCC(N5CCCCC5)CC4)cc13)-c1cc3c(c(=O)n1C2)COC(=O)[C@]3(O)CC`, the results for the Potency in [1], in assay [5] and in assay [8] were 2.66 µM (active), 11.9 µM (active) and 12.6 µM [fluorescent] (active), respectively. Besides, the Potency result in assay [2], in assay [4] and in assay [10] was “inactive” in each case. Moreover, the outcome in assay [6], in [7] and in [9] was inactive.
Regarding `O=C1NCCN1`, the Potency entry in [1], in assay [2], in assay [3], in assay [4] and in assay [8] was “inactive” in each case. In addition, the molecule was classed as inactive in assay [6] and in assay [7].
Take `O=S(=O)(c1ccccc1)c1ccc(Cl)cc1`: the Potency entry in [1], in assay [2], in assay [3], in assay [4] and in [8] was “inactive” each time. Moreover, the molecule was called inactive in assay [6], in assay [7] and in assay [9].
On to `CC(C)(C)CC(C)(C)c1ccc(OCCO)cc1`, for which the Potency entry in assay [1], in assay [2], in assay [10] and in assay [8] was “inactive” each time. The results for the Potency in [4] and in [5] were 54.2 µM (active) and 60.8 µM (active), respectively. Besides, the result in assay [6], in assay [7] and in assay [9] was inactive.
For the molecule `Cc1cnc(C)c(C)n1`, the Potency entry in [1], in assay [2], in [4], in assay [10], in assay [5] and in assay [8] was “inactive” in each case. The molecule was called inactive in [6], in [7] and in [9].
For `C[C@@H]1C[C@H]2[C@@H]3CCC4=CC(=O)C=C[C@]4(C)[C@@]3(F)[C@@H](O)C[C@]2(C)[C@H]1C(=O)CO`, the Potency entry in assay [1], in assay [2], in [3], in [10], in assay [5] and in assay [8] was “inactive” each time. In addition, the outcome in assay [6] and in [7] was inactive.
As to `C[C@]12CCC(=O)C=C1C=C[C@@H]1[C@@H]2CC[C@@]2(C)[C@H]1CC[C@@]21CCC(=O)O1`, the Potency result in assay [1], in assay [2], in assay [4], in [10], in assay [5] and in assay [8] was “inactive” throughout. In assay [7], the molecule was called inactive.
